Results filed as inconclusive are left out. Entries that show only a call come without a potency. Activity calls are given as the source filed them. Calls come from the whole dose curve; tested in HEK293 reporter line.
Potency is the fitted concentration of half-maximal effect.

A short description of this assay: qHTS for Inhibitors of the Functional Ribonucleoprotein Complex (vRNP) of Lassa (LASV) Arenavirus: Viability assay - alamar blue signal for LASV Primary Screen (AID 1347083). Note: nearly all actives have a fitted effect of over 80% in size. The following applies: cell viability, alamar blue fluorescence (LASV minigenome counter-screen); series mostly up to 57.5 µM. In general terms: In qHTS, concentration-response curves come from the screen itself.
Regarding `CCCCCCCCOc1ccc(C(=O)c2ccccc2)c(O)c1`, the Potency result was “inactive”. The result for `CCC(=C(c1ccccc1)c1ccc(OCCN(C)C)cc1)c1ccccc1` reads “inactive”; that for `O=C(C=Cc1c(C(=O)O)[nH]c2cc(Cl)cc(Cl)c12)Nc1ccccc1`, “inactive”; that for `CC(C)CCCC(C)CCCC(C)CCCCC(C)CCCC(C)CCCC(C)C` (configuration not stated), “inactive”.

On to `Oc1cccc(-c2nc(N3CCOCC3)c3oc4ncccc4c3n2)c1`, for which the Potency is 0.885 µM (active).

Take `C[C@@H](N)C1CCC(C(=O)Nc2ccncc2)CC1` (some centres not stated): the Potency is 21.7 µM (active). Regarding `O=C(NO)c1ccccc1`, the Potency result is “inactive”.

For `O=C(Nc1cccc(C2=NCCN2)c1)Nc1cccc(C2=NCCN2)c1`, the Potency result was “inactive”. The result for `O=C(O)[C@@H](c1ccc(OCc2ccc3ccccc3n2)cc1)C1CCCC1` reads “inactive”; that for `O=C1CCCC2=C1C(c1[nH]ncc1Cl)N=C(Nc1nc3ccccc3o1)N2` (configuration not stated), “inactive”; that for `CC(C)(C)c1nnc(NS(=O)(=O)c2ccccc2)s1`, “inactive”. Regarding `CCCCCCCCCCC(CO)CCCCCCCC` (configuration not stated), the Potency entry was “inactive”.

(Values after PubChem BioAssay (NCATS).)
